Measured values: PubChem BioAssay (Tox21)
Results filed as inconclusive are left out. A number with no mark means an inactive call. The source made the active and inactive calls. Calls follow the shape of the dose curve; as a rule, active = well fitted activation curve with a large enough effect in the repeat runs; inconclusive = weak or mixed curves; inactive = no such curve, though single readings can be large or run the other way.

These compounds were tested against Aryl hydrocarbon receptor (Homo sapiens) (UniProt P35869) (assay: qHTS assay to identify small molecule that activate the aryl hydrocarbon receptor (AhR) signaling pathway (AID 743085; also: nearly all actives have a fitted effect of over 15% in size;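 as to activation: HG2L7.5c1 human HepG2 liver cells with stably integrated DRE-driven firefly reporter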)). Conditions: HepG2 AhR-luc (HG2L7.5c1), luciferase, 24 h; series mostly up to 70.3 µM; activation: at the top concentration.
Aryl hydrocarbon receptor (Homo sapiens), sequence (P35869 whole entry, looked up): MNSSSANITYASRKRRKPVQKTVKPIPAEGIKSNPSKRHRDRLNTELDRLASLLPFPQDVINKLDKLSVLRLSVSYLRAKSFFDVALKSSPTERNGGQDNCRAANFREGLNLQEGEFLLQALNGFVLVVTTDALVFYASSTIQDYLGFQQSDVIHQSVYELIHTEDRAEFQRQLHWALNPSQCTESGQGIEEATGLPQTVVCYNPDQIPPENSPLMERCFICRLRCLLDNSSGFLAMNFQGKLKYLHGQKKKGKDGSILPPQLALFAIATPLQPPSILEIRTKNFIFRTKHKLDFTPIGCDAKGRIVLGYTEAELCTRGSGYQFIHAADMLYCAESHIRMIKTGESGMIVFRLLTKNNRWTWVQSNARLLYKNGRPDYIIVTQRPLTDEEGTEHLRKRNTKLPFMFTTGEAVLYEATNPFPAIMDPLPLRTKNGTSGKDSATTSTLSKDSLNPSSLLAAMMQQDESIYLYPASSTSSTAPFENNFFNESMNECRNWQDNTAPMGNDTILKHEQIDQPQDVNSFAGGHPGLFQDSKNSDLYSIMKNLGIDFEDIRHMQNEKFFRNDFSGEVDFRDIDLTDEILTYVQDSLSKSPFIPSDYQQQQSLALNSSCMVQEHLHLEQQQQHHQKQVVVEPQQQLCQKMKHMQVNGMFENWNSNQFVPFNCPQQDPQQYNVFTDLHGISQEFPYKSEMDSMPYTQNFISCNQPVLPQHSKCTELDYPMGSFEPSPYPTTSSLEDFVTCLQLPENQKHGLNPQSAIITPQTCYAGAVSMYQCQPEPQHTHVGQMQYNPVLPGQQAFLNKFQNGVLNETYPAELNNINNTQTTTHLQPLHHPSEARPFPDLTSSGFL
Text: U.S. Tox21 Program National Center for Advancing Translational Sciences [NCATS] NIH Chemical Genomics Center [NCGC] U.S. Environmental Protection Agency [EPA] National Institutes of Environmental Health Sciences [NIEHS] National Toxicology Program [NTP] U.S. Food and Drug Administration [FDA] Tox21 Assay overview: The Aryl hydrocarbon Receptor (AhR), a member of the family of basic helix-loop-helix transcription factors, is crucial to adaptive responses to environmental changes. AhR mediates cellular responses to environmental pollutants such as aromatic hydrocarbons through induction of phase I and II enzymes but also interacts with other nuclear receptor signaling pathways. A cell based HepG2-AhR-luc assay (HG2L7.5c1 cell line, developed by Dr. Michael S. Denison, University of California at Davis, was used to assess the activation of AhR. HepG2 (human hepatocellular carcinoma) cells were stably transfected with an Ah receptor-responsive firefly luciferase reporter gene plasmid containing 20 dioxin responsive elements and luciferase reporter gene. Increased luciferase activity can be used to identify the compounds that induce AhR activation.
Tox21 Assay Protocol Summary: 4000 cells in 5 uL/well were dispensed into white wall/solid bottom 1536-well plates using a Multidrop Combi (Thermo Fisher Scientific Inc., Waltham, MA) dispenser. After the assay plates were incubated at 37C for 5 h, 23 nL of compound or DMSO vehicle was transferred to the assay plates by a pintool station (Kalypsys, San Diego, CA). The plates were incubated at 37C for 24 hr. After 1 ul/well of CellTiter-Fluor reagent (Promega, Madison, WI) was added into the assay plates using a Flying Reagent Dispenser (FRD) (Aurora Discovery, CA), the assay plates were incubated at 37C for 30 min. The fluorescence intensity in the plates was measured using a ViewLux plate reader (PerkinElmer, Shelton, CT), followed by the addition of 4 uL of ONE-Glo Luciferase Assay reagent (Promega) using an FRD (Aurora Discovery). After the assay plates were incubated at room temperature for 30 min, luminescence intensity was measured using a ViewLux plate reader (Perkin Elmer).
% is scaled to controls: 0 for no effect and ±100 for the full control effect; potency is read from the fitted curve at half-maximal effect.

Point of comparison: `COc1ccc(C)cc1N`, “activation” value 2.98%. Against it:
- COc1ccc2c3c1O[C@H]1C(=O)CC[C@H]4[C@@H](C2)N(C)CC[C@]314 — lower, 2.32%
- C[C@]12CC[C@H]3[C@@H](CCC4=C(O)C(=O)CC[C@@H]43)[C@@H]1CC[C@@H]2OC(=O)CCC1CCCC1 — higher, 3.57%
- O=P(O)(O)C(Cl)(Cl)P(=O)(O)O — lower, -0.63%
- Cc1cccc(C)c1 — lower, -1.27%
- CN(C)CCCCCCN(C)C (tested in a mixture with another compound) — lower, 2.39%
- CCON=O — lower, -1.94%
- COC(=O)[C@H]1[C@@H](OC(=O)c2ccccc2)C[C@@H]2CC[C@H]1N2C — lower, -2.47%
- CC(Cc1ccccc1)NC=O (stereo not given) — lower, 1.18%
- Oc1cc[c]([Hg][Cl])cc1 — lower, -14.7%
- C/C=C(\CC)C(=O)NC(N)=O — lower, -0.634%
- C[C@]12CC[C@H]3[C@@H](CCC4=C(Cl)C(=O)CC[C@@]43C)[C@@H]1CC[C@@H]2O — lower, -1.19%
- C[C@@H]([C@H](O)c1ccccc1)N(C)C — higher, 9.23%
- CC(C)CCC(=O)O[C@H]1CC[C@H]2[C@@H]3CCC4=CC(=O)CC[C@]4(C)[C@H]3CC[C@]12C — lower, -1.51%
- CCC1(CC)C(=O)NC(=O)N(C)C1=O — lower, -2.09%
- c1csc(C2(N3CCCCC3)CCCCC2)c1 — lower, 1.33%
- CC[N+](C)(CC)CCOC(=O)C(O)(c1ccccc1)c1ccccc1 — lower, -1.2%
- CN[C@@]1(c2ccccc2Cl)CCCCC1=O — lower, 1.86%
- O=C1CCCCC1CN1CCCCC1 (stereo not given) — lower, -0.957%
- C[C@]12C=CC(=O)C=C1CC[C@@H]1[C@@H]2CC[C@]2(C)OC(=O)CC[C@@H]12 — lower, 0.0134%
- CCNC(C)Cc1cccc(C(F)(F)F)c1 (stereo not given) — lower, -0.86%
- C=CC(=O)OCCCCCCCC(C)C — lower, -2.48%
- COC(=O)[C@@H]1[C@H]2CC[C@@H](C[C@H]1OC(=O)c1ccccc1)N2C — lower, 0.0976%
- CCCCNC(C)(C)[P+](=O)O — lower, -2.58%
- CNC(C)CC1CCCCC1 (stereo not given) — lower, -3.01%
- Cc1nnc2n1-c1ccc(Cl)cc1C(c1ccccc1)=NC2 — lower, -0.402%
- O=P1(N(CCCl)CCCl)NC(OO)CCO1 (stereo not given) — lower, 1.07%

Point of comparison: `O=C(Nc1ccccc1-c1ccc(Cl)cc1)c1cccnc1Cl`, “activation” value 9.23% [at 95 µM]. Against it:
- CC(=O)OC(C)=O — lower, -1.38% [at 95 µM]

Point of comparison: `CCNC1(c2cccs2)CCCCC1=O` (stereo not given), “activation” value -0.3% [at 32.5 µM]. Against it:
- C[C@]12C[C@H]3S[C@H]3C[C@@H]1CC[C@@H]1[C@@H]2CC[C@]2(C)[C@@H](O)CC[C@@H]12 — lower, -0.995% [at 32.5 µM]
- O=c1ccc2cc(O[C@@H]3O[C@H](CO)[C@@H](O)[C@H](O)[C@H]3O)c(O)cc2o1 — lower, -1.45% [at 32.5 µM]

For `COC(COC(N)=O)C1=C(N2CC2)C(=O)C(C)=C(N2CC2)C1=O` (stereo not given), the Potency was 29.8 µM (active).
For `CN1[C@H]2CC[C@@H]1[C@@H](C(=O)O)[C@@H](OC(=O)c1ccccc1)C2`, the Potency was “inactive”.
In the case of `Cc1ccccc1-n1c(CF)nc2ccc(N)cc2c1=O`, the Potency is reported as 29.8 µM (active).
`CCCCCc1cc(O)c2c(c1)OC(C)(C)[C@@H]1CCC(C)=C[C@@H]21` was tested, and the Potency was 9.44 µM (active).
`C[C@@H]1[C@@H]2Cc3ccc(O)cc3[C@@]1(C)CCN2CCc1ccccc1` was tested, and the Potency was 8.53 µM (active).
For `CNC(C)C(O)c1ccc(O)cc1` (stereo not given), the Potency was “inactive”.
In the case of `C[C@H]1[C@H]2Cc3ccc(O)cc3[C@]1(C)CCN2CCc1ccccc1`, the Potency is reported as 12.1 µM (active).
`C[N+]1([O-])[C@@H]2CC[C@H]1CC(OC(=O)C(CO)c1ccccc1)C2` (stereo not given in full) was tested, and the Potency was “inactive”.
